This is an account of results in PubChem BioAssay (NCI).

Molecules are shown by their SMILES. The panel holds about 83,000 compounds, 20% with a hit somewhere; the sample as a whole holds those more often.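 Method: cells in 96-well plates; compound added at one concentration; 48 h incubation; percent growth measured; values under 10 scored active.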 Values without a mark were called inactive. Calls of active or inactive are those of the source.

In this test the test system is HL-60(TB) leukemia. In words: NCI-60 one-dose screen, 48 h (100 = growth as untreated, 0 = no growth, -100 = all killed). To be noted: 10 µM unless noted.
Take `C=C(C)[C@@H]1CC[C@]2(CO)CC[C@]3(C)[C@H](CC[C@@H]4[C@@]5(C)CC[C@H](O)C(C)(C)[C@@H]5CC[C@]43C)[C@@H]12`: the growth was 66.4%.
The same measure for `Cn1c(/C(C#N)=C/c2ccc3ccccc3c2)cc2ccccc21`: -6.93% (active); for `Cc1ccc(C(C)C)c(OCC(=O)O)c1`: 117%; for `O=C1/C(=C/c2ccc([N+](=O)[O-])cc2)COc2ccc(O)cc21`: 50.9%.
`COc1ccc2cc(-c3nc4ccccc4s3)c(Cl)nc2c1OC`: the growth was 91.4%.
The result for `C[C@]12CC[C@@H]3c4ccc(OCC(=O)O)cc4CC[C@H]3[C@@H]1CCC2=O` reads 84.7%; that for `c1ccc2c(-c3nc(-c4c[nH]c5ncccc45)cs3)c[nH]c2c1`, 88%.
For the molecule `O=[N+]([O-])c1cccc(/C=C/c2ccccn2)c1`, the growth is 120%.
The same measure for `O=C(Nc1ccc(Cl)cc1)c1cc2c(cc1O)[nH]c1ccccc12`: -24.5% (active).
The same measure for `CC(=O)N1N=C(c2ccc(F)cc2)CC1c1sc(N(C)Cc2ccccc2)nc1Cl` (stereo not given): 109%; for `O=C(NNC(=S)Nc1ccccc1)c1ccc(Nc2ncnc3c2cnn3-c2cccc(Br)c2)cc1`: 111%.
Turning to `CC(=O)C[n+]1ccccc1Sc1ccc(Cl)cc1`, the growth is 28.4%.
In the case of `Cc1ccc(C(=O)Cc2ccccc2)c(O)c1`, the growth was 70.9%.
The same measure for `Cc1nc2c(-c3cnc(N)nc3)nc(N3CCOCC3)nc2n1C(C)C`: 10.8%; for `CCc1ccc(C2=NN(c3ccc(S(C)(=O)=O)cc3)C(=O)CC2)cc1`: 6.73% (active); for `CN(C)CCn1c(=O)c2ccccc2n2nc3ccccc3c12`: 70.3%.
The result for `O=S(=O)(NCCCNc1nccc(-n2ccc3cccnc32)n1)c1cccc(C(F)(F)F)c1` reads 109%; that for `COc1cc(C(=O)/C=C/c2cccnc2Nc2ccc(Cl)cc2)cc(OC)c1OC`, -27.2% (active).
The same measure for `CN(C)c1ccc2cc3c(cc2c1)Oc1ccccc1N3.[Cl][Zn][Cl]`: -10.4% (active); for `COC(=O)c1c2c(c(C)[n+]([O-])c1C)C(=O)C(NCc1cccc(OC)c1)=CC2=O`: -52.2% (active).
On to `COc1cccc(/C=N\NC(=O)c2ccncc2)c1O`, for which the growth is 9.43% (active).
The result for `O=C(/C=C\c1cccc([N+](=O)[O-])c1)/C=C/c1cccc([N+](=O)[O-])c1` reads 123%.
Turning to `O=C(N/N=c1/ccoc2cccnc12)N1CCN(c2ncccn2)CC1`, the growth was 44.2%.
Take `CCN1C(=O)C2(Nc3ccccc3S2)c2cc(C)ccc21` (stereo not given): the growth was 118%.
The result for `C[C@@H](C[C@H](CCO)c1cc(C(F)(F)F)cc(C(F)(F)F)c1)c1ccc2ccccc2c1` reads 93.5%.
As to `COc1ccc(/C=C/C(=O)c2ccc(O)c(CN3CCN(c4cc5c(cc4F)c(=O)c(C(=O)O)cn5C4CC4)CC3)c2)cc1`, the growth is 0.375% (active).
As to `N=c1ccn2c(n1)O[C@@H]1[C@@H](O)[C@H](CO)O[C@@H]12`, the growth is 84%.
Take `Fc1ccc(Nc2ccc3cc(OCCCN4CCOCC4)ccc3n2)cc1F`: the growth was 75.4%.
The same measure for `O=C1NC(=O)/C(=C\c2ccco2)S1`: 74.2%; for `COc1cccc(CNC(=O)c2cccc(C3CC(=O)c4c(cc(OC)c(OC)c4OC)O3)c2)c1` (stereo not given): 43.9%.
For `Cn1cc(-c2noc(-c3cn(C)c4ncc(F)cc34)n2)c2cc(Cl)ccc21`, the growth was 82.6%.
With `COc1ccc(-c2ccc(-c3ccc(C(=N)N)cc3)s2)cc1Cl`, the growth is -48.8% (active).
`N#CC1=C(N)Oc2c(c(N)nn2-c2ccccc2)C1c1ccc(Cl)cc1Cl` (stereo not given): the growth is 96.5%.
The same measure for `CCCCCCCCCCCCCCn1c2ccccc2c2c3c(c4c5cc(OC)ccc5oc4c21)C(=O)NC3=O`: 115%; for `Clc1ccc(-c2nc(C(Cl)Cl)nc3cc(-c4ccccc4)nn23)cc1`: 5.27% (active); for `Brc1ccc(Oc2ccc(Nc3ncnc4onc(-c5ccccc5)c34)cc2)cc1`: 101%.
As to `Cc1ccccc1C1N=C2Oc3ccccc3C=C2C(=O)N1` (stereo not given), the growth was 2.2% (active).
With `Nc1cc(Br)c(-c2nnc(CCC(=O)c3nc4ccccc4[nH]3)o2)c(Br)c1`, the growth was 88%.
The same measure for `CN(C)CCCC1(c2ccc(F)cc2)OCc2cc(-c3ccc4cc[nH]c4c3)ccc21` (stereo not given): 27.6%.
Consider `C=C1C(=O)O[C@H]2[C@H]1CC/C(CNC(=O)/C=C/c1ccccc1)=C\CC[C@@]1(C)O[C@@H]21`, for which the growth was -31.3% (active).
